Assay outcomes: PubChem BioAssay, National Center for Advancing Translational Sciences (NCATS)
HT1080-NT tox – kills 2HG-producing HT-1080-NT fibrosarcoma cells. HT-1080-NT fibrosarcoma viability, CellTiter-Glo ATP luminescence, 48 h. Potency, µM (top dose mostly 46.1 µM), without a hit: at the highest dose activity, negative = less viability, hits mostly cytotoxic. 1.6% of 360,000 active. AID 686970;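 note: NT is the 2HG producing partner of a matched IDH1 knockdown line; 0% = DMSO-treated cells and -100% = media-only wells without cells; nearly all actives have a fitted effect of over 55% in size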
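Viability of the 2HG-overproducing fibrosarcoma line after 48 hours of compound exposure at 37 degrees C was determined by luminescence with CellTiter-Glo, and concentration-effect curves were then fitted and categorized.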
HepG2 viability – kills HepG2 cells in TGF-b inhibitor counter-screen; Potency, µM (top dose mostly 46.1 µM), inactives show top-dose activity change, negative = cytotoxicity, most hits filed as cytotoxic; 0.76% of 410,000 active; HepG2 CAGA-GFP viability, ATP luminescence, 18 h
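HepG2 CAGA-GFP cells (1000/well, DMEM with 1% FBS) received compound, then TGF-beta at 500 pg/mL final, and were incubated 18 hours at 37 degrees C. Viability was read by CellTiter-Glo luminescence. Media-only wells were set as complete cell-killing and DMSO as no toxicity.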
TGFb inhibitor – inhibitors of TGF-b signaling | 1.2% of 410,000 active | Potency, µM (top dose mostly 46.1 µM), for the others: top-dose activity, negative = inhibition, most hits filed as inhibitors | HepG2 CAGA-GFP TGF-b/SMAD3 reporter, GFP fluorescence, 18 h; TGF-beta stimulated, 500 pg/mL final; note: % is set by controls: 0 for no effect and ±100 for the full control effect; nearly all actives have a fitted effect of over 65% in size
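Using HEPG2 CAGA-GFP reporter cells at 1000 cells/well, we pinned test compounds, stimulated with recombinant TGF-beta (500 pg/mL final) and measured total well GFP after 18 h.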
DT40 TDP1 no CPT – qHTS for Inhibitors of human tyrosyl-DNA phosphodiesterase 1 (TDP1): qHTS in cells in absence of CPT | DT40 Tdp1-/- hTDP1 cells, no CPT, ATP luminescence, 48 h | Potency, µM (top dose mostly 46.2 µM), inactives show top-dose activity change, negative = growth inhibition, actives largely listed as inhibitors | 15% of 420,000 active | AID 686978, 2013; note: % is set by controls: 0 for no effect and ±100 for the full control effect; nearly all actives have a fitted effect of over 55% in size
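Camptothecin absent (DMSO only). Human TDP1-complemented DT40 knockout cells, 400 cells/well, 37 °C for minimum 48 hr; ATP measured via CellTiter-Glo, 30 min dark incubation, luminescence.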
DT40 TDP1 CPT – DT40-hTDP1 cell growth loss with CPT. chicken DT40 Tdp1-/-;hTDP1 cells + 20 nM CPT, ATP luminescence, 48 h. Potency, µM (titrated, usually from 46.2 µM), inactives show at the highest dose activity change, negative = growth inhibition, actives largely listed as inhibitors. 12% of 420,000 active. AID 686979; note: % is set by controls: 0 for no effect and ±100 for the full control effect; nearly all actives have a fitted effect of over 55% in size
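Chicken DT40 Tdp1-/- cells stably complemented with human TDP1 were seeded at 400 cells/well in medium containing 20 nM camptothecin, exposed to pin-transferred compounds, and grown at 37 °C for at least 48 hr. Viability was read as ATP luminescence.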
HT1080 IDH1KD tx – toxicity to HT-1080 IDH1 knockdown cells (counter line). 2% of 360,000 active. Potency, µM (top dose mostly 46.1 µM), for the others: at the top dose activity, negative = toxicity, most hits filed as cytotoxic. HT-1080 IDH1 knockdown viability, ATP luminescence, 48 h. AID 686971;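 note: 0% = DMSO wells and -100% = cell-free medium wells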
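Using the IDH1-knockdown HT-1080 line run in the same batch and compound series as the NT line, viability after 48 h at 37 °C was determined by CellTiter-Glo luminescence and expressed as % activity.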
* hit, by the source's call; ? = inconclusive; . = not tested or not shown; [ ] = another dose, or the depositor's remark. Hits are enriched below; roughly 17% of the tested compounds scored in any of these assays. Calls come from the whole dose curve; as a rule, active = well fitted curve in the direction sought with a large enough effect; inconclusive = small, poorly fitted or top-dose-only effect, or another doubt; inactive = no such curve, though single readings can be large; an effect the other way counts as inactive or inconclusive. Potency is the fitted concentration of half-maximal effect.

SMILES | HT1080-NT tox | HepG2 viability | TGFb inhibitor | DT40 TDP1 no CPT | DT40 TDP1 CPT | HT1080 IDH1KD tx
Cc1cccc(CN2CCN(CC(=O)NCc3ccc(Cl)cc3)C2=O)c1 | . | -9% | ? | ? | 1% | .
COc1cc(NC(=O)c2cc3c(s2)-c2ccccc2OC3)cc(OC)c1OC | . | -55% | ? | 8.2µM* | 16µM* | .
Fc1cccc(Cl)c1Cn1nnc2c(NCc3ccccn3)ncnc21 | -10% | -4% | -1% | -25% | ? | -15%
Cc1cccc(-c2cc(NCCc3cccnc3)n3nccc3n2)c1 | 14% | -1% | -21% | -3% | -17% | 12%
COc1ccc(CC(=O)N[C@@H]2c3cc(OC)c(OC)cc3C[C@H]2O)cc1 | -2% | -26% | 8% | -6% | 6% | -2%
CCCCC(=O)N1CCN(c2nc3ccc(Cl)cc3s2)CC1 | ? | -11% | -2% | ? | 16µM* | ?
O=C(C(=Cc1ccccc1)CN1CCCCC1)c1ccccc1 | ? | -101% | ? | 1.5µM* | 0.73µM* | 4.6µM*
Cc1ccc2[nH]c(O)c(N=Nc3ccccc3[N+](=O)[O-])c2c1 | 3% | 0% | -16% | 5.8µM* | 8.2µM* | -1%
COc1cccc(/C=C/C(=O)c2ccc(C)c([N+](=O)[O-])c2)c1 | ? | -39% | ? | 21µM* | ? | -24%
Cc1ccccc1Cn1c(=N)n(CC(=O)c2ccco2)c2ccccc21 | ? | -24% | 10µM* | 16µM* | 23µM* | ?
COc1ccc(-n2c(=O)c3ccc(C(=O)NCc4ccc(C)cc4)cc3n(Cc3ccc(Cl)cc3)c2=O)cc1 | . | 1% | 9% | -9% | -6% | .
Cc1ccc(NC(=O)Cn2c(=O)n(CCC(=O)N3CCc4ccccc4C3)c(=O)c3ccccc32)c(C)c1 | . | -8% | -25% | 23µM* | 21µM* | .
CCN1CCN(CCCNC(=O)c2cc3c(s2)-c2c(C)cccc2OC3)CC1 | . | -89% | ? | 5.8µM* | 4.6µM* | .
CC(C)CNC(=O)C(=O)Nc1ccc2c(c1)N(S(=O)(=O)c1cccs1)CCC2 | -13% | -7% | 18% | ? | ? | -7%
CCOc1ccccc1C(=O)N1CCC(c2nc3ccccc3o2)CC1 | . | -21% | 0% | 21µM* | ? | .
Cc1ccc(S(=O)(=O)N2CCC(C(=O)Nc3cc(C(F)(F)F)ccc3N3CCOCC3)CC2)cc1C | -2% | -10% | ? | -26% | -1% | -14%
O=C(Nc1ccc2nc(SCC(=O)N3CCOCC3)sc2c1)c1ccc(F)cc1 | . | -18% | -52% | 12µM* | 16µM* | .
CC[C@]12c3[nH]c4ccccc4c3CCN1C(=O)C(CC(=O)NCc1cccc(C(F)(F)F)c1)C[C@@H]2C(=O)N1CCN(C(=O)C2CC2)CC1 (some centres undefined) | -3% | -21% | ? | 23µM* | ? | -3%
COc1ccc(Nc2nc(N)nc(CSC(=S)N3CCOCC3)n2)cc1 | -8% | -22% | -1% | ? | ? | -25%
CC(C)NCCCOc1ccc(Cl)cc1Br | ? | -38% | 0% | ? | 18µM* | ?
